A selection: hits, their analogues and other compounds. The true share with any hit is near 2.8%.
KCNH2 3.1 inh = KCNH2 3.1 (human) potassium channel inhibition; U2OS KCNH2 3.1, thallium flux FluxOr; hits give low values; activity change, % (tested at about 1.8 µM); actives 0.95% (n = 340,000); AID 720553;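 active = maximum activity change below -70%; inconclusive = maximum activity change from -70% to -50%; inactive = maximum activity change above -50%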;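 note: thallium influx rate constant from kinetic fluorescence after stimulation buffer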
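Normalized rate constant (relative to positive and negative DMSO controls) derived from a 2 min kinetic fluorescence read after stimulation; U2OS cells expressing the 3.1 isoform via virus at 1.77 x 10^8 /mL.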
HEK293 tox = cytotoxicity in counter-screen for GLP-1R inverse agonists; HEK293 cAMP-luciferase reporter cells, luminescence, 24 h; Potency, µM (doses to about 38.3 µM), actives largely listed as inhibitors; actives 0.13% (n = 410,000); AID 624418;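 note: loss of luciferase light is scored as toxicity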
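To flag toxic compounds, the library was rerun on cells for 24 hr at 37 deg C and 5% CO2. Viability-linked luminescence was captured 12 min after adding luciferase detection reagent.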
GLP1R inv ag = acts as inverse agonist at human GLP-1 receptor. P43220. HEK293 GLP-1R CRE-luciferase, luminescence, 24 h; GLP-1R form is constitutively active. Potency, µM (series often up to 38.3 µM), hits mostly inhibitors. actives 1.6% (n = 410,000); note: nearly all actives have a fitted effect of over 55% in size
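Inverse agonism was detected as reduced cAMP-driven luciferase luminescence after 24 h compound treatment. The cells were HEK293 clones expressing constitutively active human GLP-1R with the reporter. Reporter-only and GPR119 cell lines served as counterscreen controls.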
GLS inh = inhibitors of human glutaminase (GLS); GLS enzymatic activity, qHTS titration; Potency, µM (doses to about 45.5 µM), actives largely listed as inhibitors; actives 0.21% (n = 410,000)
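Two-point fluorescence kinetic (t0, 30 min RT) for hKGA; glutamate detected via glutamate oxidase–HRP–Amplex Red. Substrate: 1 mM L-glutamine solution; buffer 45 mM KH2PO4, pH 8.2.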
KCNH2 WT inh = blocks the wildtype human KCNH2 potassium channel; U2OS, BacMam KCNH2, thallium flux FluxOr; hits give low values; activity change, % at 1.84 µM; actives 0.37% (n = 340,000); AID 720551;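 active = maximum activity change below -70%; inconclusive = maximum activity change between -70% and -50%; inactive = maximum activity change above -50%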
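U2OS cells transduced with wild-type KCNH2 virus are loaded with FluxOr dye for 45 min, and thallium flux is measured in kinetic reads before and after stimulation buffer. Rate constants are normalized to DMSO controls.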
GLP1R ag = GLP-1 receptor (human) agonism. Potency, µM (highest dose often 45.6 µM), hits mostly activators. actives 0.007% (n = 380,000). HEK293 GLP-1R CRE-luciferase, luminescence, 4-6 h; cells express a hypersensitive GLP-1R form
A number is an active result; 0 = inactive; ? = inconclusive; - = no result shown; [ ] = another dose, or the depositor's remark. Unless noted, calls come from the whole dose curve; as a rule, active = well fitted curve in the direction sought with a large enough effect; inconclusive = small, poorly fitted or top-dose-only effect, or another doubt; inactive = no such curve, though single readings can be large; an effect the other way counts as inactive or inconclusive.

SMILES	KCNH2 3.1 inh	HEK293 tox	GLP1R inv ag	GLS inh	KCNH2 WT inh	GLP1R ag
Cc1ccc2c(c1)C(=O)N1[C@H]3c4cc(C)ccc4OC[C@@H]3[C@H](c3ccccc3)[C@]1(C)C(=O)N2	0	0	?	0	0	0
CCOC(=O)N1CCC(N2CCCC(C(=O)c3cccc(OC(C)C)c3)C2)CC1 (configuration not stated)	-80	0	?	0	0	0
O=c1cc(CSc2ccccc2)[nH]c2ccc(F)cc12	-	0	0	0	-	-
CCOC(=O)Cn1c(=O)n(CC2CCCO2)c2nc(-c3cccc(C)c3)nc(C(N)=O)c21 (configuration not stated)	-	0	0	0	-	0
Cc1ccc(C(=O)Nc2ccnc(-c3cccnc3)n2)cc1	-109	0	0	0	0	0
CCc1c(C)nc2nc(-c3ccccc3)nn2c1NCc1ccc(C)cc1	-	0	?	0	-	0
CCOC(=O)/C(=N\Nc1ccccc1Cl)N1CC(C)OC(C)C1 (configuration not stated)	0	0	5µM	0	0	0
CC(C)(O)/C=C/C[C@](C)(O)C1CC[C@]2(C)C1[C@H](O[C@H]1O[C@@H](CO)[C@H](O)[C@@H](O)[C@@H]1O)CC1[C@@]3(C)CC[C@H](O)C(C)(C)C3[C@@H](O)C[C@]12C (some centres not stated)	0	0	0	0	0	0
Cc1ccc(N(Cc2cccs2)C(=O)Nc2cccc(Cl)c2)cc1	-	0	0	0	-	-
N=c1c2c(-c3ccccc3)c(-c3ccccc3)n(Cc3ccco3)c2ncn1Cc1ccco1	-92.7	?	8.91µM	0	?	0
COc1cc(/C=C(/C#N)C(=O)Nc2ccccc2)c(Br)cc1OCc1ccc(C(=O)O)cc1	0	0	0	?	0	0
CC(C)(C)c1cc(C(=O)NC2CC2)n(Cc2ccc(F)cc2)n1	0	0	?	0	0	0
Cn1cc(CN(C(=O)Nc2ccccc2)C2CCCCC2)c2ccccc21	-	?	10µM	0	-	0
CC(C)(C)c1ccc(CC(=O)N2CCC2(C)C(=O)NS(=O)(=O)c2cccc(F)c2)cc1 (configuration not stated)	-	0	?	0	-	0
COc1cc2c(C(=O)N3CCN(c4ccc(C)cc4)C(C)C3)cn(CC(C)C)c(=O)c2cc1OC (configuration not stated)	-	0	0	0	-	0
COc1cccc(NC(=O)Cn2cc(C#N)c3ccccc32)c1	0	0	?	0	0	0
O=C(OCC(COC(=O)c1cccnc1)(COC(=O)c1cccnc1)COC(=O)c1cccnc1)c1cccnc1	-	-	-	0	-	0
O=C(CCCSc1nc2ccccc2[nH]1)NC(c1ccccc1)c1ccccc1	0	0	8.9µM	0	0	0
Cc1ccc(C(=O)N/C(=C\c2ccc(Cl)cc2)C(=O)NCCCN2CCOCC2)cc1	-103.2	0[1.53 µM]	?	0	-140.6	0
CCCCn1nnnc1C(c1cc2ccccc2o1)N1CCOCC1 (configuration not stated)	-	0	0	0	-	0
O=C(C[n+]1cc(-c2ccc(Cl)cc2)n2c1CCCCC2)c1ccccc1	-130	0	0	0	0	0
O=[N+]([O-])c1cc(C(F)(F)F)ccc1NC1CCN(Cc2ccccc2)C1 (configuration not stated)	-91	0	0	0	-80	0
COc1cccc(NC(=O)CN(C)C(=O)c2cc(S(=O)(=O)N3CCCCC3)ccc2Cl)c1	0	0	0	0	0	0
CCC(=O)N1CCc2cc(S(=O)(=O)N(C)c3cccc(C)c3)ccc21	-	0	0	0	-	0
CC(C(=O)Nc1ccc2c(c1)OCO2)N(c1ccc(Cl)cc1)S(C)(=O)=O (configuration not stated)	0	0	10µM	0	0	0
SMILES	KCNH2 3.1 inh	HEK293 tox	GLP1R inv ag	GLS inh	KCNH2 WT inh	GLP1R ag
Cc1ccc(C2C3=C(CC(C)(C)CC3=O)OC3=C2C(=O)CC(C)(C)C3)cc1	-85	0	0	0	0	0
Cc1ccc(-n2cccn2)c(CN2CCC(CO)(CCc3ccccc3)CC2)c1	-96	?	?	0	0	0
Cc1ccc(C(=O)C2(C)C3c4cc(Br)ccc4OC(=O)C32C(=O)c2ccco2)cc1 (configuration not stated)	-114	0	0	0	0	0
CC(=O)c1cccc(Oc2cc(NN3CCCCC3)c([N+](=O)[O-])cc2[N+](=O)[O-])c1	0	?	10µM	0	0	0
CC(C)(C)c1ccc(S(=O)(=O)NCC(=O)Nc2ccc(-c3nc4ccccc4s3)cc2)cc1	0	?	?	0	0	0
N#CC1=C(N)N(c2ccc(Cl)cc2)C2=C(C(=O)CCC2)C1c1cc(CN2CCOCC2)cs1 (configuration not stated)	-	0	0	0	-	-
CCc1ccc2nc(N(CCCN(C)C)C(=O)c3ccc(S(=O)(=O)N(C)C4CCCCC4)cc3)sc2c1	-72	?	?	0	0	0
Cc1cccc(Nc2nc(N)nc(CN3CCN(c4ccccc4F)CC3)n2)c1	-80	0	?	0	0	0
COc1ccc(C[C@@H]2CN3C(=NC[C@@H]3Cc3ccc(O)cc3)N2C[C@H](C)NC(=O)CCC2CCCCC2)cc1	0	0	?	0	-89	0
CCOC(=O)c1ccc(NC(=S)N(CCCN2CCCCCC2)Cc2ccco2)cc1	0	?	?	0	0	0
CCN(CC)C(=O)CC(c1cc(OC)c(OC)c(OC)c1)c1c(OC)cc(OC)c2ccc(=O)oc12 (configuration not stated)	-	0	0	0	-	0
COc1ccc(NC(=O)CC2C(=O)N(c3ccc(F)cc3)C(=O)N2Cc2ccco2)cc1 (configuration not stated)	-	0	0	0	-	-
CN(C)CCCN(C(=O)c1ccc(S(=O)(=O)N(C)C2CCCCC2)cc1)c1nc2ccc(F)cc2s1	0	?	?	0	0	?
Cc1ccsc1C(=O)C1CCCN(Cc2cc(F)ccc2-n2cccn2)C1 (configuration not stated)	-81	0[0.307 µM]	0[0.307 µM]	0	0	0
O=C(NCCc1ccc(Cl)cc1)c1ccc(Cn2c(=O)c3cccn3c3cccnc32)cc1	-	0	0	0	-	-
O=C(NCCCN1CCN(CCCNC(=O)c2cccc([N+](=O)[O-])c2)CC1)c1cccc([N+](=O)[O-])c1	-81.3	0	0	0	0	0
Cc1ccc2c(C)c(C(=O)N3CCC(c4nc5ccccc5s4)CC3)oc2c1C	-	0	0	0	-	-
CC(C)CCC(CCNCc1ccccn1)c1ccc2c(c1)OCO2 (configuration not stated)	-95	0	?	0	?	0
CNC(=S)N/N=C(\C)c1ccc2c(c1)OCCO2	0	?	?	0	0	0
O=C(c1ccc2c(c1)CCN2S(=O)(=O)c1ccc(Cl)cc1)N1CCN(c2ccccc2F)CC1	-	0	?	0	-	-
COC(=O)CC1(C(=O)OC)Oc2ccc(Br)cc2C(=O)N1c1cc(Cl)c(Cl)cc1Cl (configuration not stated)	0	0	7.1µM	0	0	0
O=C(CSc1nc2ccccc2s1)N1c2ccccc2Sc2ccc(C(F)(F)F)cc21	0	0	5µM	0	0	0
Cc1ccc(NC(=S)NC(NC(=O)c2ccccc2C)C(Cl)(Cl)Cl)c(C)c1 (configuration not stated)	0	?	5.6µM	0	0	0

High-throughput results (PubChem BioAssay)
